Common to all, as to assay: NCI-60 one-dose screen, 48 h (100 = growth as untreated, 0 = no growth, -100 = all killed)
One test has as its system NCI-H226 lung. To be noted: 10 µM.
In another test the test system is NCI-H322M lung. Conditions: 10 µM.
For another test, the system named is HOP-62 NSCLC. Conditions: 10 µM.
Another test relates to NCI-H460 lung. Conditions: 10 µM.
A further test deals with A549/ATCC NSCLC. Conditions: 10 µM.
In the next test the test system is DU-145 prostate. To be noted: 10 µM.
The subject of another test is SF-268 CNS. Conditions: 10 µM.
A further test relates to SF-295 CNS. Conditions: 10 µM.
Another test relates to SF-539 CNS. Conditions: 10 µM.
Another test deals with M14 melanoma. To be noted: 10 µM.
For another test, the system named is HCT-15 colon. Conditions: 10 µM.
For the next test, the system named is HT29 colon. Conditions: 10 µM.
The test system of the next test is SNB-75 CNS. Conditions: 10 µM.
The next test concerns SNB-19 CNS. Conditions: 10 µM.
A further test deals with U251 CNS. Conditions: 10 µM.
The next test has as its system PC-3 prostate. To be noted: 10 µM.
For another test, the system named is SK-MEL-5 melanoma. To be noted: 10 µM.
In the next test the test system is UACC-62 melanoma. To be noted: 10 µM.
Another test deals with SK-MEL-28 melanoma. Conditions: 10 µM.
Another test has as its system HL-60(TB) leukemia. To be noted: 10 µM unless noted.

The panel holds about 83,000 compounds, 20% with a hit somewhere; the sample as a whole holds those more often.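 Cell lines were cultured in 96-well plates, exposed to a single compound concentration, and assessed for percent growth 48 hours later.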 Values without a mark were called inactive. Calls of active or inactive are those of the source. The calls were made as follows: active = growth percent below 10; inactive = the rest.

As for `C[C@H]1[C@@H](CC(=O)N[C@@H](Cc2coc3ccccc23)B(O)O)O[C@@H]2OC3(C)CC[C@H]4[C@H](C)CC[C@@H]1[C@@]24OO3`, the growth with NCI-H226 lung was -28.1% (active); in the test with NCI-H322M lung, 19.6%; in the test with HOP-62 NSCLC, -17.3% (active); in the test on NCI-H460 lung it was -28.2% (active); in the test with A549/ATCC NSCLC, 19.1%; with DU-145 prostate it was 21.6%. Moreover, the growth in the test on SF-268 CNS was 20.4%; in the test on SF-295 CNS, -88.8% (active); with SF-539 CNS, -96.4% (active); with M14 melanoma, -44% (active); in the test with HCT-15 colon, -62.3% (active); in the test with HT29 colon, -57.6% (active). For the same compound, the growth in the test on SNB-75 CNS was -19.3% (active); with SNB-19 CNS it was 26%; in the test with U251 CNS, -14.3% (active); with PC-3 prostate, -25.6% (active); in the test on SK-MEL-5 melanoma it was -97.2% (active); in the test on UACC-62 melanoma it was -90.8% (active). The growth in the test on SK-MEL-28 melanoma is -49.4% (active); with HL-60(TB) leukemia, -4.67% (active).

In the case of `CC1=C(CCC=NNC(N)=O)C2=C(C)C3(CC3)[C@@](C)(O)C(=O)C2=C1`, the growth with NCI-H226 lung was -71.7% (active); in the test on NCI-H322M lung, -13% (active); with HOP-62 NSCLC, -78.8% (active); in the test on NCI-H460 lung, -24.8% (active); in the test on A549/ATCC NSCLC, -28.6% (active); with DU-145 prostate, -29.2% (active). Besides, the growth with SF-268 CNS was -31.4% (active); in the test on SF-295 CNS, 1.93% (active); in the test with SF-539 CNS it was -99.1% (active); with M14 melanoma, -35.8% (active); in the test with HCT-15 colon it was -49.2% (active); in the test with HT29 colon, -31% (active). In addition, the growth was -96.2% (active) in the test with SNB-75 CNS; -38.6% (active) with SNB-19 CNS; -77.4% (active) in the test on U251 CNS; 2.58% (active) with PC-3 prostate; -100% (active) in the test with SK-MEL-5 melanoma; -88.1% (active) with UACC-62 melanoma. The growth in the test on SK-MEL-28 melanoma was -79.8% (active).

In the case of `CC[C@]12C=CCN3CC[C@@]4(c5ccc(OC)cc5N(C)[C@H]4[C@@](O)(C(=O)OC)[C@@H]1OC(=O)CCCC[P+](c1ccc(OC)cc1)(c1ccc(OC)cc1)c1ccc(OC)cc1)[C@@H]32`, the growth is -63.6% (active) in the test with NCI-H226 lung; -89.6% (active) in the test with NCI-H322M lung; -80.8% (active) with HOP-62 NSCLC; -87% (active) with NCI-H460 lung; -83.7% (active) in the test on A549/ATCC NSCLC; -58.2% (active) in the test on DU-145 prostate. In addition, the growth in the test on SF-268 CNS is -38.1% (active); in the test with SF-295 CNS, -93.6% (active); with SF-539 CNS, -97.4% (active); in the test with M14 melanoma, -89.8% (active); in the test on HCT-15 colon, -5.69% (active); with HT29 colon it was -63.1% (active). Also, the growth was -95.4% (active) with SNB-75 CNS; -95.7% (active) in the test on SNB-19 CNS; -95.9% (active) in the test with U251 CNS; -37.2% (active) in the test on PC-3 prostate; -97% (active) with SK-MEL-5 melanoma; -95.2% (active) with UACC-62 melanoma. The growth with SK-MEL-28 melanoma was -96.8% (active); in the test with HL-60(TB) leukemia, -45.2% (active).

For the compound `CC(=O)Oc1ccccc1C(=O)NC([Se])=NC1CCCCC1`, the growth is -21% (active) in the test with NCI-H226 lung; 0.722% (active) in the test with NCI-H322M lung; 9.51% (active) with HOP-62 NSCLC; 6.6% (active) in the test on NCI-H460 lung; 20.4% in the test on A549/ATCC NSCLC; 20% in the test with DU-145 prostate. The growth in the test on SF-268 CNS is 66.1%; with SF-295 CNS, -8.45% (active); with SF-539 CNS it was -84.7% (active); in the test on M14 melanoma, 20.7%; in the test on HCT-15 colon it was 3.57% (active); with HT29 colon, 32.1%. Further, the growth is -75.3% (active) in the test on SNB-75 CNS; 12.3% in the test with SNB-19 CNS; 24.2% with U251 CNS; 44.6% in the test on PC-3 prostate; -80% (active) with SK-MEL-5 melanoma; -57.5% (active) in the test with UACC-62 melanoma. For the same compound, the growth in the test on SK-MEL-28 melanoma is -14.7% (active); in the test on HL-60(TB) leukemia, 7.53% (active).

As for `COc1cnc2c(c1)C(=O)c1c-2n(CCCNC(C)C)c(=O)c2cc(OC)c(OC)cc12`, the growth with HL-60(TB) leukemia was 62.8%.

With `O=C(/C=C/c1ccco1)c1nc2ccccc2n1Cc1ccc(Br)cc1`, the growth in the test on NCI-H226 lung is 48.2%; with NCI-H322M lung, 62.2%; in the test with HOP-62 NSCLC it was 57%; with NCI-H460 lung, 32.4%; in the test with A549/ATCC NSCLC, 47.3%; with DU-145 prostate it was 28.1%. In addition, the growth with SF-268 CNS is 45.4%; with SF-295 CNS, 53.5%; in the test with SF-539 CNS, 26.7%; in the test on M14 melanoma, 26.2%; with HCT-15 colon, 9.97% (active); with HT29 colon it was 29.3%. Also, the growth with SNB-75 CNS is 33.6%; in the test on SNB-19 CNS it was 54.4%; in the test with U251 CNS, 18.2%; in the test on PC-3 prostate, 34.2%; in the test on SK-MEL-5 melanoma it was 57.5%; in the test on UACC-62 melanoma, 28.7%. In addition, the growth with SK-MEL-28 melanoma is 56.2%.

For `O=C(/C=C/c1ccccc1)c1nc2ccccc2n1Cc1ccc(Br)cc1`, the growth in the test with NCI-H226 lung was -71% (active); in the test with NCI-H322M lung it was -6.79% (active); in the test on HOP-62 NSCLC, -68% (active); in the test on NCI-H460 lung it was -47% (active); in the test on A549/ATCC NSCLC, -3% (active); with DU-145 prostate, -48.3% (active). Further, the growth is 3.91% (active) in the test on SF-268 CNS; -71.9% (active) in the test with SF-295 CNS; -93.4% (active) in the test on SF-539 CNS; -51.8% (active) with M14 melanoma; -70.3% (active) with HCT-15 colon; -60.3% (active) in the test with HT29 colon. For the same compound, the growth is 16.2% with SNB-75 CNS; -90.1% (active) in the test with SNB-19 CNS; -92.9% (active) in the test on U251 CNS; -31% (active) in the test with PC-3 prostate; -57% (active) with SK-MEL-5 melanoma; -94.2% (active) in the test with UACC-62 melanoma. Also, the values for the growth in the test with SK-MEL-28 melanoma and in the test on HL-60(TB) leukemia were -73.3% (active) and -14.4% (active), respectively.

As for `COC(=O)CCn1c(-c2ccc(-n3cc(-c4ccc(O[C@H]5O[C@@H]6OC7(C)CC[C@H]8[C@H](C)CC[C@@H]([C@H]5C)[C@@]68OO7)cc4)nn3)cc2)nc2ccccc21`, the growth with NCI-H226 lung was 32.8%; in the test with NCI-H322M lung, 46.7%; in the test on HOP-62 NSCLC it was 32%; in the test on NCI-H460 lung it was 11.4%; in the test with A549/ATCC NSCLC it was 30.9%; in the test with DU-145 prostate, 34%. Besides, the growth is 31.8% in the test on SF-268 CNS; 21.1% in the test with SF-295 CNS; 20.9% in the test with SF-539 CNS; 25.4% in the test on M14 melanoma; 10.4% with HCT-15 colon; 22.5% in the test with HT29 colon. The growth with SNB-75 CNS was 48.5%; with SNB-19 CNS it was 24.5%; with U251 CNS it was 32.5%; in the test on PC-3 prostate it was 25.7%; with SK-MEL-5 melanoma it was 1.38% (active); in the test with UACC-62 melanoma, 10.8%. Further, the growth with SK-MEL-28 melanoma was 28.6%; in the test with HL-60(TB) leukemia, -3.65% (active).

As to `CN(C)CCc1cn(C2CCC2)c2cccc(O)c12`, the growth with NCI-H226 lung is 69.6%; in the test with NCI-H322M lung it was 91.2%; in the test on HOP-62 NSCLC, 82.1%; with NCI-H460 lung, 70.7%; in the test on A549/ATCC NSCLC it was 71.8%; with DU-145 prostate it was 91.3%. The growth was 81.6% in the test on SF-268 CNS; 76.4% in the test with SF-295 CNS; 61.9% with SF-539 CNS; 15.9% in the test on M14 melanoma; 62.2% in the test on HCT-15 colon; 34.9% with HT29 colon. The growth in the test with SNB-75 CNS was 58.3%; in the test with SNB-19 CNS it was 87%; in the test on U251 CNS, 65.7%; in the test with PC-3 prostate, 59.9%; with SK-MEL-5 melanoma it was 46.6%; in the test on UACC-62 melanoma, 48.9%. For the same compound, the growth with SK-MEL-28 melanoma is 3.47% (active); in the test on HL-60(TB) leukemia, 12.5%.

For the origin of these results see PubChem BioAssay (NCI).
